Consider 44 molecules from PubChem BioAssay AID720517 (National Center for Advancing Translational Sciences (NCATS), 2013).

A short description of this assay: qHTS for Inhibitors of Cell Surface uPA Generation: FP59 Counterscreen for Cherry-picked Compounds. The note with it: FP59 anthrax toxin cytotoxicity counterscreen, cells; series mostly up to 115 µM.

Records with an inconclusive call do not appear. Where a call stands in place of a potency, no number is given. Active and inactive are the calls of the source. Calls follow the shape of the dose curve; as a rule, active = well fitted activation curve with a large enough effect; inconclusive = small, poorly fitted or top-dose-only effect; inactive = flat fitted curve, though single readings scatter.

Consider `O=C(NNC(=O)c1cccnc1)c1ccncc1`, for which the Potency entry is “inactive”.

As to `COc1ccc(-c2cc3nc(C)cc(-c4ccc(OC)cc4)n3n2)cc1`, the Potency entry was “inactive”.

With `Cn1c(CN2CCCC2)nc2cc(NC(=O)COc3ccccc3)ccc21`, the Potency entry was “inactive”.

Turning to `Cc1ccc(-n2cccc2C(=O)NS(=O)(=O)c2ccc(C)cc2)cc1`, the Potency entry was “inactive”.

Consider `CCO[C@H]1OC(C(=O)N2CCCCCCC2)=C[C@@H](c2ccc(C(F)(F)F)cc2)[C@@H]1CCCO`, for which the Potency result was “inactive”.

As to `Cn1c(SCC(=O)NNC(=O)c2ccc(Br)cc2)nnc1-c1cccnc1`, the Potency entry was “inactive”.

For the molecule `Cc1ccc(S(=O)(=O)N2CCC(C)CC2)cc1`, the Potency entry is “inactive”.

With `O=C(O)CNC(=S)N(Cc1ccccc1)Cc1cccnc1`, the Potency entry is “inactive”.

Regarding `O=[N+]([O-])c1cccc2c(N3CCOCC3)ccnc12`, the Potency entry is “inactive”.

As to `O=C(CSc1ccc([N+](=O)[O-])cn1)Nc1nccs1`, the Potency entry was “inactive”.

On to `O=C(CCCC(=O)N(c1cccc(F)c1)C(C(=O)NC1CCCC1)c1ccc(O)cc1)Nc1ccccn1` (centres undefined), for which the Potency result is “inactive”.

On to `Cc1ccc(C(=O)NNC(=O)CNc2cccc(Cl)c2)cc1`, for which the Potency result is “inactive”.

As for `CCC1(C)NC(=O)N(CC(=O)Nc2sc3c(c2C(N)=O)CCC3)C1=O` (centres undefined), the Potency result is “inactive”.

For the molecule `Cn1nc(C(C)(C)C)c([N+](=O)[O-])c1C(=O)N1CCOCC1`, the Potency entry is “inactive”.

Regarding `CCC(=O)N1CCC(NC(=O)Nc2ccc(OC(F)(F)F)cc2)CC1`, the Potency result is “inactive”.

For `CCCCn1c(C2CCCCC2)nc2cc3[nH]c(=O)c(C(C)C)nc3cc21`, the Potency result is “inactive”.

With `COCCOC(=O)C1=C(C)NC(=O)NC1c1cccc2ccccc12` (centres undefined), the Potency entry is “inactive”.

In the case of `Cc1cc(C)n(C(=O)c2cccc([N+](=O)[O-])c2)n1`, the Potency entry was “inactive”.

Regarding `Cc1cc(/C=N/NC(=O)c2ccccc2F)c(C)n1-c1ccccc1`, the Potency entry was “inactive”.

With `Cc1ccc(NS(=O)(=O)c2c(C)nc3sccn3c2=O)c(C)c1`, the Potency result is “inactive”.

For `Cc1cccc(-c2nc(CS(=O)CC(=O)NCc3cccs3)c(C)o2)c1` (centres undefined), the Potency entry is “inactive”.

For `NC(=O)CC(NC(=O)Cc1cccc2ccccc12)c1ccc(N2CCN(c3ccc(F)cc3)CC2)c([N+](=O)[O-])c1` (centres undefined), the Potency entry is “inactive”.

Regarding `CC/C(=N\Nc1ccccc1[N+](=O)[O-])c1ccc(O)cc1`, the Potency entry was “inactive”.

For the molecule `O=C(COc1ccc(C(=S)N2CCOCC2)cc1)N1CCOCC1`, the Potency result was “inactive”.

As to `O=C(C[C@H]1C[C@H](C(=O)N2CCOCC2)[C@@]2(CCC3CCCC3)c3[nH]c4cc(-c5ccco5)ccc4c3CCN2C1=O)NCc1cccc(C(F)(F)F)c1`, the Potency result was “inactive”.

Regarding `O=C(COC(=O)/C=C/c1cccc(F)c1)Nc1ccccc1`, the Potency entry was “inactive”.

Take `Cc1cccc(N2C(=O)N3[C@H](c4ccc(F)cc4)[C@@H]4C(=O)N(C5CCCCC5)C(=O)[C@@H]4[C@]3(Cc3ccc(Cl)cc3)C2=O)c1`: the Potency result is “inactive”.

Regarding `CC(=O)c1ccc(NC(=O)CN2CCN(c3ccccc3)CC2)cc1`, the Potency entry is “inactive”.

Turning to `CCOC(=O)CC(=O)CSc1nc2c(C)c(C)ccc2cc1C`, the Potency entry is “inactive”.

On to `O=C(COc1ncnc2sccc12)Nc1cccc(S(=O)(=O)N2CCCC2)c1`, for which the Potency entry is “inactive”.

Turning to `O=C(N/N=C/c1cccnc1)c1ccccc1[N+](=O)[O-]`, the Potency result is “inactive”.

For the molecule `CCOC(=O)Oc1c(OC)cc(C(=O)O[C@@H]2C[C@@H]3CN4CCc5c([nH]c6cc(OC)ccc56)[C@H]4C[C@@H]3[C@H](C(=O)OC)[C@H]2OC)cc1OC`, the Potency result is “inactive”.

For `CCC(C)C(NC(=O)c1ccccc1)C(=O)Nc1ccc(S(=O)(=O)Nc2cc(C)nc(C)n2)cc1` (centres undefined), the Potency entry was “inactive”.

With `COc1cc(OC)cc(C(=O)NC(C(=O)Nc2ccc3c(c2)CCC3)C(C)C)c1` (centres undefined), the Potency entry was “inactive”.

Consider `O=C(O)c1ccccc1/C=N/NC(=S)NC1CCCCC1`, for which the Potency result was “inactive”.

Consider `O=C(NCCCn1ccnc1)C(=O)NCC(c1cccnc1)N1CCN(c2ccc(F)cc2)CC1` (centres undefined), for which the Potency result was “inactive”.

For the molecule `Cc1c(NC(=S)Nc2ccc(Cl)cc2)c(=O)n(-c2ccccc2)n1C`, the Potency entry was “inactive”.

For `COC(=O)C(CCSC)NC(=O)Cn1ncc2c(=O)oc3ccccc3c21` (centres undefined), the Potency entry was “inactive”.

As for `Cn1c(=O)c(=O)n(C)c2cc(S(=O)(=O)CCC(=O)Nc3ccc(F)cc3)ccc21`, the Potency result was “inactive”.

Consider `CCOC(=O)CN1C(=O)N[C@@H](c2ccco2)C(C(=O)OC)=C1C`, for which the Potency entry was “inactive”.

`C=CCN1C=C2C(=O)C(C)(OC(=O)c3cnc4ccccc4n3)C(=O)C=C2C=C1/C=C/COC` (centres undefined): the Potency result is “inactive”.

Take `C[C@@]12C(=O)N(CC3CCCO3)CC(=O)N1[C@H]1c3cc(Cl)ccc3OC[C@@H]1[C@@H]2c1ccccc1` (some centres undefined): the Potency entry was “inactive”.

Turning to `CN(CCCNC(=O)Cn1cccc1C(=O)c1ccccc1)C1CCCCC1`, the Potency entry is “inactive”.

Consider `COc1cc(CCC(=O)OCC(=O)Nc2ccc(C)cc2Br)cc(OC)c1OC`, for which the Potency result was “inactive”.
